# Experimental data published in ChEMBL document CHEMBL1157539, “Thousands of chemical starting points for antimalarial lead identification” (Nature, 2010).
# Assays:
# [1] = system: Plasmodium falciparum; assay: GSK_TCMDC: Inhibition of Plasmodium falciparum 3D7 in whole red blood cells, using parasite LDH activity as an index of growth. Test compounds present at 2uM; type: functional
# [2] = system: Plasmodium falciparum; assay: GSK_TCMDC: Inhibition of Plasmodium falciparum Dd2 in whole red blood cells, using parasite LDH activity as an index of growth. Test compounds present at 2uM; type: functional
smiles,measurement,setting,value
COc1ccc2c(O)c(Br)c(C)nc2c1,Inhibition,[1],89%
same,Inhibition,[2],74%
CCC(C(C)C)n1ccc2c3c(N)nc(N)nc3ccc21 (stereo not given),Inhibition,[1],95%
same,Inhibition,[2],95%
Cc1nc(C)c(-c2ccc(Sc3ccc(Cl)cc3)cc2)c(O)c1Br,Inhibition,[1],98%
same,Inhibition,[2],97%
Cl.Oc1ccc2c(CNC3CCCCC3)c(O)ccc2c1CNC1CCCCC1,Inhibition,[1],100%
same,Inhibition,[2],100%
COc1cc(Cc2cnc(N)nc2N)cc(OCCCCCCC(=O)O)c1OC,Inhibition,[1],90%
same,Inhibition,[2],2%
N=C(NCC1CC1c1ccccc1)c1cccc(C(=N)NCC2CC2c2ccccc2)n1 (stereo not given),Inhibition,[1],95%
same,Inhibition,[2],0%
Nc1nc(N)c2c(Oc3cc(Cl)c(Cl)c(Cl)c3)cccc2n1,Inhibition,[1],100%
same,Inhibition,[2],92%
Nc1nc(N)c2cc(Cc3ccccc3Cl)cnc2n1,Inhibition,[1],93%
same,Inhibition,[2],0%
Cl.Clc1ccc(CNCCCCCCCNCc2ccc(Cl)c(Cl)c2)cc1Cl,Inhibition,[1],99%
same,Inhibition,[2],49%
CCOc1ccc(CNCCCCCCNCc2ccc(OCC)c3ccccc23)c2ccccc12.CS(=O)(=O)O,Inhibition,[1],100%
same,Inhibition,[2],75%
CC(C)c1ccc(Cn2cc(-c3ccncc3)c3cc(OCc4ccccc4)ccc32)cc1.Cl,Inhibition,[1],99%
same,Inhibition,[2],88%
COc1ccc2c(c1CCNCCCCNCCc1c(OC)ccc3c1CCCC3)CCCC2.CS(=O)(=O)O,Inhibition,[1],100%
same,Inhibition,[2],25%
Cl.c1ccc2c(NCCOCCNc3c4ccccc4nc4ccccc34)c3ccccc3nc2c1,Inhibition,[1],94%
same,Inhibition,[2],0%
N=C(N)NC(=O)Nc1ccc(Cl)c(C(F)(F)F)c1,Inhibition,[1],100%
same,Inhibition,[2],13%
Cc1cc(O)c(-c2ccc(S(=O)(=O)c3ccc(Cl)cc3)cc2)c(C)n1,Inhibition,[1],92%
same,Inhibition,[2],80%
Cc1[nH]c(C)c(-c2ccc(Oc3ccc(C(F)(F)F)cc3)cc2)c(=O)c1Br,Inhibition,[1],97%
same,Inhibition,[2],97%
COc1cc(Cc2cnc(N)nc2N)cc(OCCCCCCN)c1OC.Cl,Inhibition,[1],96%
same,Inhibition,[2],0%
Cl.Oc1cc2ccccc2cc1CNC1CCCCC1,Inhibition,[1],98%
same,Inhibition,[2],89%
CC(=O)Oc1c(Br)c(C)nc(C)c1-c1ccc(Oc2ccc(OC(F)(F)F)cc2)cc1,Inhibition,[1],98%
same,Inhibition,[2],97%
CC(C)(C)c1ccc(-c2nc3c(ccc4nc(N)nc(N)c43)[nH]2)cc1.Cl,Inhibition,[1],100%
same,Inhibition,[2],100%
Cc1nc(C)c(-c2ccc(Oc3ccc(OC(F)(F)F)cc3)cc2)c(OC(=O)c2ccc(CN(C)C)cc2)c1Cl,Inhibition,[1],98%
same,Inhibition,[2],98%
CCCN(c1ccc(O)c(CN2CCCCC2)c1)c1ccc([N+](=O)[O-])cn1.O=C(O)C(=O)O,Inhibition,[1],99%
same,Inhibition,[2],96%
C=CCn1ccc2c3c(N)nc(N)nc3ccc21,Inhibition,[1],89%
same,Inhibition,[2],91%
CCCc1cc(Cc2cnc(N)nc2N)cc2c1OC(C)(C)C2.Cl,Inhibition,[1],89%
same,Inhibition,[2],3%
O=C(NCCCCN1CCN(c2nsc3ccccc23)CC1)c1ccccc1C(=O)NCCCCN1CCN(c2nsc3ccccc23)CC1,Inhibition,[1],100%
same,Inhibition,[2],22%
CC1CNC(c2ccc(NC(=O)Nc3ccc(C4=NC(C)CN4)cc3)cc2)=N1.Cl (stereo not given),Inhibition,[1],85%
same,Inhibition,[2],67%
CCN(CC)CCNc1cc(C)nc(NC(=N)Nc2ccc(Cl)cc2)n1.Cl,Inhibition,[1],100%
same,Inhibition,[2],0%
CCOc1cc2ncnc(Nc3ccc(OCc4ccccc4OC)c(OC)c3)c2cc1OCC.Cl,Inhibition,[1],97%
same,Inhibition,[2],52%
Nc1nc(N)c2c(Sc3ccc(F)cc3)cccc2n1,Inhibition,[1],88%
same,Inhibition,[2],0%
Cl.c1ccc2c(c1)cc(CNCCCN1CCN(CCCNCc3cc4ccccc4c4ccccc34)CC1)c1ccccc12,Inhibition,[1],100%
same,Inhibition,[2],98%
